Measurements: PubChem BioAssay (NCATS)
Results filed as inconclusive are left out. The source made the active and inactive calls. Calls follow the shape of the dose curve; as a rule, active = well fitted curve in the direction sought with a large enough effect; inconclusive = small, poorly fitted or top-dose-only effect, or another doubt; inactive = no such curve, though single readings can be large; an effect the other way counts as inactive or inconclusive.

Assay: Viability qHTS for spleen associated tyrosine kinase inhibitor (SYKi) naive MV4-11 cells (AID 1963823); also: nearly all actives have a fitted effect of over 40% in size
Conditions: MV4-11 AML viability, CellTiter-Glo luminescence, 72 h; series mostly up to 45 µM; viability (% of control): at the top concentration
In short: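 SYK inhibitor-naive MV4-11 cells, 500 per well, exposed to compounds for 72 hr at 37 C, 5% CO2. Viability read as CellTiter-Glo luminescence after 10 min at room temperature.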
Potency is read from the fitted curve at half-maximal effect.

Structure (SMILES) | viability (% of control) | Potency
C=C1C[C@]23C[C@H]1CC[C@H]2[C@]1(C)CC[C@H](O)[C@@](C)(C(=O)O)[C@H]1[C@@H]3C(=O)O | 55.5% (inactive) | 
O=C(O)c1ccc(N2C(=O)/C(=C/c3ccc(-c4ccc([N+](=O)[O-])cc4)o3)C=C2c2ccccc2)cc1 | 55.8% (inactive) | 
CC(C)=CCc1ccc(Oc2c(O)cc(C)cc2CO)c(C(=O)O)c1O | 61.9% (inactive) | 
O=C(O[C@@H]1O[C@H](CO)[C@@H](O)[C@H](O)[C@H]1O)c1ccccc1 | 93.8% (inactive) | 
C=C1C2CCC3CC2(CC(O)C2(O)C1CC(OC1OC(CO)C(O)C(O)C1O)C2(C)C)CC3(C)O (centres undefined) | 81.4% [at 17.3 µM] (inactive) | 
O=C(NCCO)c1cccc(-c2cc(Nc3ccc(OC(F)(F)F)cc3)ncn2)c1 |  | 6.51 µM (active)

Assay: Cellular viability qHTS for adrenocortical cancer (ACC) cell line NCI-H295R (AID 1963990); also: nearly all actives have a fitted effect of over 60% in size;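 as to activity change, negative = viability loss: 0% = DMSO only wells and -100% = full killing with cytotoxic reference compound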
Conditions: CellTiter-Glo ATP luminescence, 48 h; series mostly up to 46.1 µM; activity change, negative = viability loss: at the top concentration
In short: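 Readout: CellTiter-Glo luminescence, 20 min RT. Exposure: 48 h, 37C/5% CO2. Cells: NCI-H295R, ITS-DMEM serum-free. Range: up to 46 uM. Analysis: 4PL fit, IC50 plus efficacy.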

Structure (SMILES) | activity change, negative = viability loss | Potency
CC(C)N=C(N)/N=C(\N)Nc1ccc(Cl)cc1 | -27.2% (inactive) | 
CCNCc1nc2c(N)nc3ccccc3c2n1CC(C)(C)O | -29.8% (inactive) | 
O=C(NCC(=O)N1CC[C@H](NC2CCC(O)(c3ccc(-c4ncccn4)cn3)CC2)C1)c1cccc(C(F)(F)F)c1 (some centres undefined) | -25% (inactive) | 
N#Cc1cccc(-c2c[nH]c3ncnc(N4CCOCC4)c23)c1 | 9.91% (inactive) | 
CN1C(=O)c2ccccc2C1=O | -4.75% [at 92.7 µM] (inactive) | 
CCOC(N)=O | 7.61% (inactive) | 
Oc1c(I)cc(Cl)c2cccnc12 |  | 14.6 µM (active)
COc1c(N2C[C@@H]3CCCN[C@@H]3C2)c(F)cc2c(=O)c(C(=O)O)cn(C3CC3)c12 | -15.9% (inactive) | 
CN(C)CCCO[C@@H]1[C@H]2OC(C)(C)O[C@H]2O[C@@H]1C(O)CO (some centres undefined) | -13.2% (inactive) | 
CO[C@@]1(NC(=O)Cc2cccs2)C(=O)N2C(C(=O)O)=C(COC(N)=O)CS[C@@H]21 | 1.69% (inactive) | 
Nc1nc(N)c2nc(-c3ccccc3)c(N)nc2n1 |  | 4.61 µM (active)
CO/N=C(/C(=O)N[C@@H]1C(=O)N2C(C(=O)O)=C(Cn3nnc(C)n3)CS[C@H]12)c1csc(N)n1 | 2.01% (inactive) | 
CC1(C)S[C@@H]2[C@H](NC(=O)C(c3ccccc3)S(=O)(=O)O)C(=O)N2[C@H]1C(=O)O (some centres undefined) | 0.325% (inactive) | 
